Bioassay records as filed in PubChem BioAssay.
A selection: hits, their analogues and other compounds. The true share with any hit is near 4%.
Rv3671c protease = inhibits the M. tuberculosis serine protease Rv3671c; actives 0.048% (n = 320,000); inhibition, % at 5.96 µM; in the data active = inhibition above about 38%;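 note: extracellular domain of Rv3671c used as enzyme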
GDH-TPI inh = inhibits GDH-TPI coupling enzymes, artifact for Mtb FBA screen | GDH-TPI coupled enzyme counterscreen, NADH absorbance | inhibition, % at 4.8 µM | actives 1.2% (n = 360,000); in the data active = inhibition above about 30%
Mtb betalactam = beta-lactam sensitization of Mtb H37Rv; M. tuberculosis H37Rv growth with meropenem, percent inhibition; inhibition, % at 25 µM; actives 0.27% (n = 330,000); AID 434955; call rule not given here;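 note: growth measured after seven days incubation then overnight dye step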
Mtb UGM inh = blocks M. tuberculosis UGM enzyme; P9WIQ1; purified UGM, fluorescence polarization probe displacement; inhibition, % at 10 µM; actives 0.06% (n = 320,000); AID 504406; in the data active = inhibition above about 10%, passing the limit was not always enough; inconclusive = no clear call, values can overlap the other calls
RecA intein inh = Mtb RecA intein splicing inhibition; P9WHJ3; cell-free RecA intein splicing, fluorescence; inhibition, % (test concentration not listed); actives 0.75% (n = 290,000); in the data active = inhibition above about 30%; inconclusive = no clear call, values can overlap the other calls
Mtb FBA inh = inhibitors of M. tuberculosis fructose-bisphosphate aldolase; P9WQA3; purified M. tuberculosis FBA, fluorescence read-out; inhibition, % at 1 µM; actives 2.3% (n = 360,000); in the data active = inhibition above about 27%
Target sequence (P9WQA3 whole entry, looked up): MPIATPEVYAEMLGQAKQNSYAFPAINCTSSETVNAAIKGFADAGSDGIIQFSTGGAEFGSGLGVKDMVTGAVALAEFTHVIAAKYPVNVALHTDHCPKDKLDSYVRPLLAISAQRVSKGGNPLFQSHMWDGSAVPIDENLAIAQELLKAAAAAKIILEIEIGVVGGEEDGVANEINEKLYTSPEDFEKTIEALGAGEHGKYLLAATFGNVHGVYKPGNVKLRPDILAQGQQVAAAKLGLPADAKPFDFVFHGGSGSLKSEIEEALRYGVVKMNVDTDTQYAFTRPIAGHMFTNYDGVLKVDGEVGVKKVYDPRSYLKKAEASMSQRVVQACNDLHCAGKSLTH
Each line names hits and unclear results; the compound was inactive in the other large screens; ! = not active in a repeat.

Cc1ccnc(NC(=O)c2cccc(S(=O)(=O)N3CCN(c4ccc(F)cc4)CC3)c2)c1	none (no result: Mtb UGM inh)
COc1ccccc1CNC(=O)c1ccc(NS(=O)(=O)c2cccs2)cc1	none
O=C(N/N=C/c1ccc([N+](=O)[O-])o1)c1cc(-c2cccc(Br)c2)nc2ccccc12	GDH-TPI inh 39
Cc1cc(=O)n2[nH]c(-c3ccccc3)cc2n1	none
COc1ccc(C(=O)N/C(=C\c2cn(C)c3ccccc23)C(=O)N2CCOCC2)cc1	GDH-TPI inh 32
CCN(CC)c1ccc(/C=N/NC(=O)OC)c(O)c1	GDH-TPI inh 43
Cc1cnc(NC(=O)c2sc(Nc3ccccc3)nc2N)o1	GDH-TPI inh 31
CN(C1=C(NC(=O)c2ccc(Cl)cc2)C(=O)c2ccccc2C1=O)c1ccccc1	RecA intein inh 43
CN1CCN(CC(=O)N2N=C(c3cccs3)CC2c2ccco2)CC1 (stereo unspecified)	none
CC(=O)NC(CC(=O)OCC(=O)N1CCc2ccccc21)c1ccccc1 (stereo unspecified)	none
O=C(Nc1ccc(S(=O)(=O)N2CCCC2)cc1)c1ccc([N+](=O)[O-])cc1	none (no result: RecA intein inh)
CN(Cc1ccccc1)c1ccc(S(=O)(=O)N2CCC(C(=O)O)CC2)cc1[N+](=O)[O-]	Mtb FBA inh active
CN(Cc1ccco1)C(=O)Cn1ncc2c([nH]c3ccccc32)c1=O	none
CCOc1cc(/C=N/NC(=O)COc2ccc(C)cc2)ccc1OC(=O)c1cccs1	none
Nc1nccnc1C(=O)OCC(=O)NNC(=O)c1ccccc1	Mtb FBA inh 160
Cc1c(C)c2c(OCC(=O)N3CCC(O)CC3)cc3c(c2oc1=O)CCC(C)(C)O3	GDH-TPI inh 31, Mtb FBA inh active (no result: RecA intein inh)
COc1ccc(/C=N/NS(=O)(=O)c2ccc(C)cc2)cc1OC(=O)c1ccccc1	Mtb FBA inh 128
Oc1ccc(Nc2nc(-c3ccc(O)cc3)cs2)cc1	RecA intein inh 33.5
CCOC(=O)c1c(-c2ccccc2)oc2ccc(OC(C)C(=O)O)cc12 (stereo unspecified)	Mtb FBA inh 165
COc1ccc(NC(=O)c2cc3cc(OC)ccc3oc2=O)cc1	none (no result: RecA intein inh)
CC(=O)c1cccc(NC(=O)/C(=C\c2ccco2)NC(=O)c2cccs2)c1	GDH-TPI inh 32.4
COc1ccc(Cl)cc1Cn1c(C)c(C(=O)NCc2ccc3c(c2)OCCO3)sc1=O	none (no result: Rv3671c protease, Mtb betalactam, Mtb UGM inh, RecA intein inh)
CC(=O)Oc1ccccc1Cn1c(C)c(C(=O)N(C)Cc2ccc(F)cc2)sc1=O	none (no result: Rv3671c protease, Mtb betalactam, Mtb UGM inh, RecA intein inh)
CCCCOCCCNS(=O)(=O)c1ccccc1	none
CCCc1nc2c(=O)n(C)c(=O)nc-2n(C)n1	none (no result: Rv3671c protease, Mtb betalactam, Mtb UGM inh, RecA intein inh)
O=C(COC(=O)c1cccc(OC(F)F)c1)Nc1cccc(S(=O)(=O)N2CCCC2)c1	none (no result: RecA intein inh)
CC1(C(=O)NS(=O)(=O)C2CC2)CCCN(C(=O)c2cccnc2Oc2ccccc2)C1 (stereo unspecified)	none (no result: Rv3671c protease, Mtb betalactam, Mtb UGM inh, RecA intein inh)
CCC(C)n1c(O)c(C=NCCc2ccccc2)c(=O)[nH]c1=S (stereo unspecified)	GDH-TPI inh 55
O=C(/C=C/c1ccccc1)Nc1ccc(NC(=O)c2cccs2)cc1	GDH-TPI inh 35
COc1ccc(/C=C/C(=O)NC(=S)Nc2ccc(S(=O)(=O)Nc3ccc(OC)nn3)cc2)cc1	GDH-TPI inh 39
CCN(CC(=O)Nc1c(F)cccc1F)C(=O)C1CCN(c2ncnc3sc(C)c(C)c23)CC1	none
Cc1ccc2c(c1)c(N=Nc1cccc(C(=O)O)c1)c(O)n2C	none
O=c1c2ccccc2nc(/C=C/c2ccc3c(c2)OCO3)n1CCCO	none (no result: Rv3671c protease, Mtb betalactam, Mtb UGM inh, RecA intein inh)
CC1(C)CC2(C)OC(=N)C1(C#N)C2(C#N)C#N (stereo unspecified)	RecA intein inh 45
CC(=O)Nc1ccc2nc(NC(=O)c3ccco3)sc2c1	GDH-TPI inh 32
CCCCOc1ccc(C(=O)N/C(=C/C=C/c2ccccc2)C(=O)NC)cc1	GDH-TPI inh 32.8 (no result: RecA intein inh)
COc1ccc(/C=C(\NC(=O)c2ccco2)C(=O)Nc2ccc(C(C)=O)cc2)cc1	GDH-TPI inh 33.2 (no result: Rv3671c protease)
CC(=O)c1sc2nc(-c3cccs3)cc(C(F)(F)F)c2c1N	Mtb FBA inh active
COc1ccccc1OCCCCn1ncc2ccc(OC)c(OC)c2c1=O	none
C[C@@H]1CC=C[C@H]2[C@H]1C(=O)N(Cc1ccccc1)[C@H]2c1ccc(F)c(Br)c1	RecA intein inh 32 (no result: Rv3671c protease, GDH-TPI inh, Mtb betalactam, Mtb UGM inh, Mtb FBA inh)
C/C(=N\NC(=O)c1ccc(NS(=O)(=O)c2cccs2)cc1)c1cccs1	none
O=C(NCCCN1CCOCC1)c1sc2cc([N+](=O)[O-])ccc2c1Cl	Mtb FBA inh 54
CN(C)/C(CN1CCN(C=O)CC1)=C1\N=C(c2ccccc2)OC1=O	GDH-TPI inh 36
CCOC(=O)Cc1csc(NC(=O)c2cnc3sc(C)cn3c2=O)n1	GDH-TPI inh 54
CCN(CC)c1ccc2c(c1)oc(=O)c1c(Cl)cc(=O)oc12	GDH-TPI inh 35.0 (no result: RecA intein inh)
O=c1nc2ccc(Cl)cn2c2ccc(S(=O)(=O)N3CCOCC3)cc12	Mtb FBA inh 176.3
COC(=O)N/N=C/c1ccc(-c2ccc(Cl)cc2Cl)o1	GDH-TPI inh 34
CC(C)(C)C1CCC(=NNC(=O)c2cc3c(s2)CCCC3)CC1 (stereo unspecified)	none
O=C(COc1ccccc1/C=C1\SC(=O)NC1=O)Nc1ccccc1	none
CCOc1ccc(OCc2ccc(C(=O)NC(C)(C)C)o2)cc1	none (no result: Rv3671c protease)
CCOC(=O)c1cc(C#N)c(SC(C)C(=O)NC2CCCCC2)nc1C (stereo unspecified)	none (no result: RecA intein inh)
COc1cc(/C=N/n2nnnc2N)ccc1OC(C)=O	none (no result: Rv3671c protease)
O=C(COC(=O)/C=C/c1cccc(F)c1)Nc1cccc(S(=O)(=O)NC2=NCCCCC2)c1	none (no result: RecA intein inh)
COc1ccc(NC(=O)[C@@H](NC(N)=O)C(C)C)cc1Cl	none (no result: RecA intein inh)
CC1(C)CC(=O)c2sc(NC(=O)CN3C(=O)CCC3=O)nc2C1	GDH-TPI inh 32
C=CCOc1ccc(CNCC2CCCO2)cc1 (stereo unspecified)	none
Cc1ccc(C(=O)Nc2nc3ccc(S(C)(=O)=O)cc3s2)o1	GDH-TPI inh 52
O=[N+]([O-])c1ccc(-c2ccc(/C=N/Nc3nc(NCc4ccccc4)nc(N4CCOCC4)n3)o2)cc1	none
O=C(O)c1cccc(Nc2nc3ccccc3nc2NS(=O)(=O)c2ccccc2)c1	none (no result: RecA intein inh)
COc1ccc(Nc2nc(NCCCN3CCOCC3)nc(N)c2[N+](=O)[O-])cc1	none (no result: RecA intein inh)
N#C/C(=C\c1ccc(O)cc1)C(=O)O	GDH-TPI inh 35! (no result: Rv3671c protease, Mtb betalactam, Mtb UGM inh, RecA intein inh)
Cc1cccc(NC(=O)c2cnc3scc(C)n3c2=O)c1	none
CC(=O)c1sc(NC(=O)C2COc3ccccc3O2)nc1C (stereo unspecified)	none
Cc1ccccc1N1C(=O)c2cccc3cccc(c23)C1=O	GDH-TPI inh 35
Cc1ccc(N=C2NC(=O)/C(=C\c3ccsc3)S2)c(C)c1	GDH-TPI inh 33
